Compounds with a hit are over-represented: about 6.8% of the library has one in this group of screens.
NADH coupling: blocks coupling enzymes of NAD/NADH assays; 65,000 tested, 0.02% active; IC50, µM (top dose mostly 10 µM), inactives show at the highest dose inhibition; coupled PK/LDH NADH assays, four targets; AID 774;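 active means single-dose screening hits from any of four coupled enzyme assays that gave an IC50 when retested across doses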;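 further: the DPM-DC format reads NADH fluorescence rather than 340 nm absorbance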
Spn MK inh: S. pneumoniae mevalonate kinase inhibition; purified MK, PK/LDH-coupled NADH absorbance 340 nm; 65,000 tested, 0.48% active; inhibition, % at 10 µM;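 active means ranked among the strongest by inhibition in the single 10 µM screen, a fixed top-ranked set picked for dose follow-up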
Spn DPM-DC inh: blocks S. pneumoniae diphosphomevalonate decarboxylase. purified DPM-DC, PK/LDH coupled NADH fluorescence. calls only at 10 µM. 65,000 tested, 0.49% active. AID 556;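 active means the 320 compounds with the highest percent inhibition in the single-dose primary screen, excluding strongly autofluorescent ones, cut at about 32% in these data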;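 further: kinetic rate of NADH fluorescence loss reporting ADP formed by the decarboxylase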
A340 absorber: compound absorbs light at 340 nm. 65,000 tested, under 10 active. fold change at 10 µM. compound absorbance at 340 nm, fold over control;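 active means at 10 µM dose, initial 340 nm absorbance at least 2 fold that of control wells; inactive means change under 2 fold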;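 further: initial absorbance extrapolated from kinetic A340 decline of NADH oxidation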
Spn PMK inh: S. pneumoniae PMK inhibition | purified PMK, PK/LDH-coupled NADH absorbance 340 nm | inhibition, % at 10 µM | 65,000 tested, 0.49% active | AID 539;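 active means top-ranked compounds by inhibition in the single 10 µM screen, taking a fixed number of the strongest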;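 further: 0% = full reaction with DMSO carrier and 100% = background rate without enzyme reaction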
Fluor 339 460: intrinsic fluorescence of library compounds, ex339/em460 – biochemical, MLSMR library, data from DPM-DC assay, artefact control, profiling panel; compound autofluorescence, ex339/em460 nm, NADH buffer; active compounds read high; 1 = no-compound wells, NADH background; fluorescence fold increase at 10 µM; 65,000 tested, 5.5% active; AID 709;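 active means at 10 µM, mean starting fluorescence two-fold or more over control wells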;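 further: signal is the first read of a kinetic run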
* = called active by the depositor; i = inactive; nt = no result given; + = active, no number; [ ] = remark or other dose.

SMILES | NADH coupling | Spn MK inh | Spn DPM-DC inh | A340 absorber | Spn PMK inh | Fluor 339 460
CCOCCCn1c(=NC(C)=O)c(C(=O)OCC)cc2c(=O)n3ccccc3nc21 | 3% | 0 | nt | 1 | 8 | 2.9*
Cc1cccn2c(=O)c3cc(C(=O)NCCCn4ccnc4)n(C)c3nc12 | 13% | 12 | nt | 1.1 | 13 | 5*
O=C(NC1CCCCC1)c1cnn2c(C(F)(F)F)cc(-c3ccco3)nc12 | 12% | 0 | i | 1.1 | 14 | 2.5*
CCOc1ccc2[nH]c(=O)c(CN(Cc3cccs3)Cc3nnnn3C(C)(C)C)cc2c1 | 5% | 8 | i | 1.1 | 7 | 2.4*
CCOC(=O)C1CCN(c2c(N3CCN(Cc4ccccc4)CC3)c(=O)c2=O)CC1 | 4% | 6 | i | 1.1 | 6 | 1.1
CCCCOC(=O)Nc1sc2c(c1C(=O)OC)CCC2 | 7% | 5 | i | 1 | 14 | 1.1
CCCC(=O)Nc1ccc2oc(-c3cccnc3)nc2c1 | 3% | 0 | nt | 1 | 20 | 2.8*
CCOc1ccccc1NC(=O)NC1CC2CCCC(C1)N2Cc1nnnn1CCc1ccccc1 (centres undefined) | 3% | 9 | i | 0.98 | 0 | 1.1
CCc1ccc(OCC(=O)N(C)C)c(Br)c1 | 9% | 9 | i | 1.1 | 8 | 1.1
Fc1ccccc1OCCCN1CCOCC1 | 17% | 52* | i | 1.1 | 0 | 1.1
Cc1cc(Nc2ccc(F)c(Cl)c2)n2nc(C)nc2n1 | 7% | 12 | i | 1.1 | 8 | 1.1
CCN(CC(N)=O)S(=O)(=O)c1ccc(Br)cc1 | 2% | 3 | i | 1.1 | 2 | 1.1
O=C(NCc1ccco1)c1cc2ccc(O)cc2oc1=O | 9% | 9 | nt | 1.1 | 8 | 3.8*
COc1ccc(C2(O)CC3CCC(C2)N3c2nc(C)cc(C)c2C#N)cc1 (centres undefined) | 3% | 2 | i | 0.99 | 6 | 2.8*
CC(C)Cn1c(CN2CCN(c3ccccc3F)CC2)nc2c1c(=O)[nH]c(=O)n2C | 1% | 2 | i | 0.99 | 4 | 1
CC1CCc2sc3ncn4nc(C(=O)NCc5ccco5)nc4c3c2C1 (centres undefined) | 12% | 9 | i | 1 | 8 | 2*
CNC(=O)c1cc2ccc(OC)cc2oc1=O | 7% | 10 | nt | 1.2 | 4 | 3.6*
Cc1nc2nc(-c3cccs3)cn2nc1C | 12% | 11 | nt | 1 | 13 | 3.7*
COc1cccc(N(C(=O)c2cccs2)c2nc3ccccc3s2)c1 | 7% | 0 | i | 1 | 15 | 1.1
N#Cc1nc(-c2ccccc2)oc1N1CCCCC1 | 4% | 4 | nt | 1.1 | 4 | 3.7*
Cc1ccc(-c2nc(CS(=O)CC(=O)NCCC(C)C)c(C)o2)cc1 (centres undefined) | 3% | 8 | i | 1 | 1 | 1
COc1ccc2cc3cc(C(=O)NCc4ccccn4)oc3nc2c1 | 3% | 0 | nt | 1.1 | 6 | 5.1*
Cc1cc(C)c2c(N)c(S(=O)(=O)c3ccccc3)sc2n1 | 3% | 1 | i | 1.1 | 0 | 1.4
CCOC(=O)Oc1ccc2oc(=O)cc(C)c2c1 | 4% | 9 | i | 1 | 2 | 1.1
O=C(Cc1c(O)c2ccccc2[nH]c1=O)OC1CCCCC1 | 1% | 1 | i | 1.1 | 1 | 1.1
SMILES | NADH coupling | Spn MK inh | Spn DPM-DC inh | A340 absorber | Spn PMK inh | Fluor 339 460
O=C(O)CCc1nc2ccccc2n(CCc2ccccc2)c1=O | 2% | 0 | i | 1.1 | 6 | 2.3*
CC1(C)CC(=O)c2cc(OCC(=O)O)ccc2O1 | 7% | 0 | nt | 1 | 14 | 4.8*
N#Cc1c(-c2ccco2)cc(C2CC2)nc1N | 12% | nt | nt | 1 | 12 | 2.3*
Cc1cc(=O)oc2cc3c(cc12)OCCN3 | 8% | 4 | nt | 1.1 | 11 | 2.1*
CCCNC(=O)NC(C(=O)OC)C12CC3CC(CC(C3)C1)C2 (centres undefined) | 5% | 0 | i | 0.98 | 17 | 1
Cc1cc(-c2nc3ncccc3o2)ccc1N | 5% | 9 | nt | 1.1 | 7 | 3*
CCCc1cc(=O)oc2cc(OCC(=O)Nc3cc(C)on3)ccc12 | 9% | 0 | i | 1.1 | 6 | 3.6*
CCn1c(CSc2nc3ccccc3s2)nc2ccccc21 | 3% | 7 | i | 1 | 0 | 1.5
COc1cc(-c2nnc(COc3ccc4ccccc4c3)o2)cc(OC)c1OC | 15% | 16 | i | 1 | 28* | 1
Cc1cnn(Cc2ccccc2)c1N | 4% | 0 | i | 0.99 | 12 | 1
O=C(NCCOC(=O)C1COc2ccccc2O1)c1cccnc1 (centres undefined) | 12% | 15 | i | 0.97 | 20 | 1.1
CCCn1c(-c2ccc(OC)cc2)nc2nc3ccccc3nc21 | 12% | 6 | nt | 1.2 | 17 | 2.1*
CC(C)(Oc1ccc(Cl)cc1)C(=O)Nc1ccc2oc(-c3ccncc3)nc2c1 | 4% | 5 | nt | 1.1 | 3 | 3.4*
Cc1ccc(C2C3=C(CC(C)(C)CC3=O)N(CCN3CCOCC3)C3=C2C(=O)CC(C)(C)C3)cc1 | 16% | 8 | + | 0.99 | 5 | 3.8*
COc1ccc(OC)c(NC(=O)c2c(NC(=O)c3ccco3)sc3c2CCC3)c1 | 9% | 10 | i | 1.1 | 4 | 2.1*
CCc1nc(N)c(C#N)c(-c2ccccc2OC)c1C | 10% | 5 | i | 1.1 | 15 | 2.3*
CCOC(=O)c1c(NC(=O)c2cc(C3CC3)on2)sc(C(C)=O)c1C | 0% | 0 | i | 1.1 | 0 | 1.2
COC(=O)c1cc2oc(C)cc2n1CC(=O)Nc1ccc(OC)c(OC)c1OC | 6% | 7 | i | 1 | 8 | 1.1
O=C(Nc1c2c(nn1-c1ccc(F)cc1)CS(=O)(=O)C2)C12CC3CC(CC(C3)C1)C2 | 6% | 0 | i | 1 | 17 | 1.1
N#Cc1c(F)cccc1N1CCOCC1 | 6% | 11 | i | 1 | 0 | 3.1*
COc1ccc(C2=CC(c3c(C)nn(-c4ccccc4)c3Cl)n3nnnc3N2)cc1OC (centres undefined) | 9% | 8 | i | 1 | 11 | 1.5
Cc1cccc(C)c1NC(=O)C(c1ccccc1)N1CCC2(CC1)OCCO2 (centres undefined) | 5% | 3 | i | 0.99 | 12 | 1
COCCn1c(SCC(=O)OCc2ccccc2)nc2c1c(=O)[nH]c(=O)n2C | 0% | 0 | i | 1.1 | 0 | 1.1
CCc1ccc(-c2cn(-c3nc(C)cc(C)n3)c(=N)o2)cc1 | 6% | 13 | i | 1 | 6 | 1.1
CCCN(CCC)CCNC(=O)c1cc2c(=O)n(C)c3ccccc3c2n1C | 4% | 5 | nt | 1 | 10 | 1.6
c1ccc(-c2nn3c(-c4ccco4)nnc3s2)nc1 | 2% | 6 | i | 1.1 | 0 | 1.2
O=C1CC(SCCO)C(=O)N1c1ccc(Oc2ccccc2)cc1 (centres undefined) | 6% | 6 | i | 1 | 4 | 1.1
COc1ccccc1OCc1nc2c3c(-c4ccccc4)c(-c4ccccc4)oc3ncn2n1 | 2% | 2 | nt | 1.2 | 1 | 3.2*

Screens deposited in PubChem by SRMLSC.
